High-throughput results as filed in PubChem.
PLK1 PBD block: blocks phosphopeptide binding to human PLK1 polo-box domain | Plk1 PBD binding of FITC phosphopeptide, fluorescence polarization | Potency, µM, for inactives: max response, negative = inhibition, most hits filed as inhibitors | 2.8% of 360,000 active; further: potency means the concentration at half of the fitted maximal effect; series mostly up to about 57 µM; on the % scale 0 is the no-effect control and ±100 the full control effect; nearly all actives have a fitted effect of over 65% in size
Vif-APOBEC3G blk: blocks the Vif interaction with human APOBEC3G; 0.076% of 410,000 active; Potency, µM (top dose mostly 46.1 µM), for inactives: top-dose activity, negative = active, usual class: inhibitors; HeLa A3G-eYFP + Vif (tagged APOBEC3G with the HIV-1 protein that degrades it), YFP fluorescence, overnight; Q9HC16; further: potency means the concentration at half of the fitted maximal effect; on the % scale 0 is the no-effect control and ±100 the full control effect; nearly all actives have a fitted effect of over 60% in size
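Read-out is eYFP fluorescence (Ex 488/Em 500-530) from Vif-expressing HeLa A3G-eYFP cells; more signal means A3G escaped Vif-mediated degradation. Cells plated overnight, compound pinned in, incubated overnight at 37 deg C.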
VDR inh: blocks the human vitamin D receptor; AID 504847; VDR-SRC2-3 peptide fluorescence polarization, 2 h; 0.93% of 400,000 active; P11473; Potency, µM, for inactives: max response, negative = inhibition, actives largely listed as inhibitors; further: potency means the concentration at half of the fitted maximal effect; on the % scale 0 is the no-effect control and ±100 the full control effect
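VDR–SRC2-3 interaction, FP format. Cmpds 23 nl via pintool, brief spin, 2 h ambient incubation.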
TSHR antag: human thyrotropin receptor antagonism. P16473. TSHR-expressing cells, TSH-stimulated cAMP HTRF, 2 h; active compounds read low. activity change, negative = inhibition, % at 11.5 µM. 0.2% of 330,000 active;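 active means activity change below a set negative limit, meaning inhibition stronger than a set level, cut at about -70% in these data; inconclusive means activity change between two set negative limits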; further: on the % scale 0 is the no-effect control and ±100 the full control effect
Target sequence (P16473 whole entry, looked up): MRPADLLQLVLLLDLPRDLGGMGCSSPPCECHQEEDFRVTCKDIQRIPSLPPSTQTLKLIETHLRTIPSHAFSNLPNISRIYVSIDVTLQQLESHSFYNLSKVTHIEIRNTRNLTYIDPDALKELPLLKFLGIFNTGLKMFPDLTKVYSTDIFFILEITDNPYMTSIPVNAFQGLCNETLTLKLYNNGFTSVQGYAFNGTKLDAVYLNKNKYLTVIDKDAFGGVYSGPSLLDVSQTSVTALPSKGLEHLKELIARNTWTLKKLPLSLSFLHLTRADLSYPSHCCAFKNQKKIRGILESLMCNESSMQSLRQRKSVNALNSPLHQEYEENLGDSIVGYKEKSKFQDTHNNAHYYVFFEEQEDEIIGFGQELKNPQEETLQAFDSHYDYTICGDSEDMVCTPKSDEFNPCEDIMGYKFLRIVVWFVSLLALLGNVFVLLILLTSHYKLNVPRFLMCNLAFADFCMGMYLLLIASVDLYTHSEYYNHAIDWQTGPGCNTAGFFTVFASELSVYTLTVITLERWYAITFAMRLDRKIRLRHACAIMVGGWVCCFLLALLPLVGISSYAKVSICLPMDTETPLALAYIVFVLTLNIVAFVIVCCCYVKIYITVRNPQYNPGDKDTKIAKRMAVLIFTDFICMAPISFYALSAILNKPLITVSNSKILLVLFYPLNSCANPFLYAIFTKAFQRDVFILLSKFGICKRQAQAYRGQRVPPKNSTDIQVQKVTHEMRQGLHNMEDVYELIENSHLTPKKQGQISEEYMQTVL
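TSHR-expressing cells, 200/well, pre-treated with compound, then stimulated with EC80 TSH (4nM final) for 2 hours at 37 deg C. cAMP measured by competitive HTRF: anti-cAMP cryptate antibody in lysis buffer plus cAMP-d2, read after 30 minutes at room temperature.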
Vif-A3F inh: blocks the Vif interaction with APOBEC3F; HeLa A3F-eYFP + Vif (tagged APOBEC3F with the HIV-1 protein that degrades it), YFP fluorescence increase; Potency, µM (doses to about 46.1 µM), inactives show top-dose activity, negative = active; 0.2% of 390,000 active; AID 602313; further: potency means the concentration at half of the fitted maximal effect; % of control where 0% means no effect; nearly all actives have a fitted effect of over 65% in size
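HeLa cells stably expressing A3F-eYFP plus Vif, plated and incubated overnight at 37 deg C, then exposed to compounds overnight at 37 deg C. Blocked degradation read as raised yellow fluorescence (Ex 488/Em 500-530).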
Active calls of the source: *; ? = inconclusive; nt = no result given. This is a sample that favours compounds with a hit; in the whole collection about 3.1% have one here. Unless noted, the call rests on the fitted dose curve; in most records, active means well fitted curve in the direction sought with a large enough effect; inconclusive means small, poorly fitted or top-dose-only effect, or another doubt; inactive means no such curve, though single readings can be large; an effect the other way counts as inactive or inconclusive.

SMILES | PLK1 PBD block | Vif-APOBEC3G blk | VDR inh | TSHR antag | Vif-A3F inh
O=C(CSc1cccc[n+]1[O-])Nc1ccccc1C(F)(F)F | -11% | 1% | 21% | -9 | -25%
Cn1c(=O)c(=O)n(C)c2cc(S(=O)(=O)CCC(=O)N3CCOCC3)ccc21 | 27µM* | -2% | ? | 14 | -3%
COCCn1c(C)cc(C(=O)COC(=O)c2ccccc2Br)c1C | 2% | 1% | -3% | -11 | -4%
COc1ccccc1CNc1ncnc2ccc(-c3cccc(NS(C)(=O)=O)c3)cc12 | nt | nt | 1% | nt | nt
S=c1[nH]c2cnc(Cl)nc2[nH]1 | 24µM* | 0% | ? | nt | ?
Cc1cccc(C2=N[C@@H](Cc3ccccc3)CO2)c1 | nt | nt | -1% | nt | nt
N#Cc1c(-c2ccccc2)nc(SCc2nc(N)nc(N3CCCCC3)n2)[nH]c1=O | 3µM* | -2% | -18% | -8 | -3%
COc1cccc([C@@H]2Oc3ccc(Br)cc3C[C@H]2OC(=O)NCCc2ccc(OC)c(OC)c2)c1 | nt | nt | 4% | nt | nt
Cc1ccc(C(=O)NC2CCN(CCCC(=O)c3ccc(F)cc3)CC2)cc1 | 13% | -6% | 15% | 1 | -5%
Cn1c(=O)[nH]c(=O)c2c1nc([N+](=O)[O-])n2Cc1ccccc1 | 2.4µM* | -14% | ? | -29 | 8%
CCCCCSc1nc2c(c(=O)[nH]c(=O)n2C)n1C | -3% | 0% | -9% | -1 | 1%
Cc1cc(N=Cc2c(O)n(-c3ccc4c(c3)OCO4)c(=O)c3ccccc23)ccn1 | 18% | ? | 9% | 10 | 25µM*
Cn1nnc2c(N3CCN(Cc4ccccc4)CC3)ncnc21 | nt | nt | -5% | nt | nt
CC(=O)N1Cc2ccccc2C(C)CC12CCCCC2 (configuration not stated) | -9% | 1% | -16% | -5 | -8%
Cc1cc(=O)n2nc(-c3ccccc3)sc2c1C#N | 21µM* | 1% | ? | -3 | 2%
COc1ccc(OCC(=O)Nc2ccc3c(c2)nc(CCN2CCN(C)CC2)n3C)cc1 | 24µM* | 0% | ? | 23 | 0%
Fc1ccc(C(c2ccc(F)cc2)N2CCN(C/C=C\c3ccccc3)CC2)cc1 | nt | nt | 10% | nt | nt
CCOC(=O)c1c(NC(=O)/C=C/c2ccc(Cl)cc2)sc2c1CCC(C)C2 (configuration not stated) | nt | 11% | -12% | nt | 1%
O=C(Nc1nc(-c2ccccc2)cs1)C1CCCN(S(=O)(=O)c2cccc([N+](=O)[O-])c2)C1 (configuration not stated) | -9% | 1% | -1% | -19 | nt
Cc1ccc2nc(-c3ccc(C)c(NC(=O)COc4ccccc4Cl)c3)oc2c1 | nt | 5% | nt | nt | nt
COc1ccc(OC)c2c(C)ccnc12 | nt | -4% | nt | nt | nt
Clc1ccccc1-c1nc(/C=N/N2CCOCC2)c2ccccn12 | 24µM* | -15% | ? | -5 | -20%
CN(C(=O)COc1ccccc1C(=O)Nc1ccccc1)c1ccccc1 | nt | -3% | nt | nt | nt
O=C(O)C(S)[C@@H](S)C(=O)O (some centres not stated) | nt | nt | 4µM* | nt | nt
COc1ccccc1CNC(=O)Nc1ccc2c(c1)N(C)C(=O)c1ccccc1S2 | nt | -6% | -10% | nt | 11%
SMILES | PLK1 PBD block | Vif-APOBEC3G blk | VDR inh | TSHR antag | Vif-A3F inh
COc1cccc(CC2(CO)CCCN(Cc3ccc(-c4ccco4)cc3)C2)c1 (configuration not stated) | 8.4µM* | 6% | ? | -3 | -8%
CCN(CC)c1ccc(/C=C/c2ccc3ccccc3n2)cc1 | nt | 3% | nt | nt | nt
COc1ccc(NC(=S)NNc2ccc([N+](=O)[O-])cc2S(=O)(=O)Nc2ccc(C)cc2C)cc1 | 27µM* | -5% | 45µM* | -8 | 16%
O=S(=O)(NN1CCOCC1)c1ccc(Cl)s1 | 21µM* | 1% | 9% | -7 | -23%
O=C(c1[nH]c2ccccc2c1Sc1ccc(Cl)cc1)N1CCCCC1 | nt | -9% | 2% | nt | 5%
Cc1ccc(Nc2n[nH]c(=S)s2)c(C)c1 | 24µM* | 3% | nt | nt | -2%
